Rows were chosen to be rich in hits. Some 12% of all compounds tested hit in one or more screens of this group.
HP1b chromo inh – blocks HP1-beta chromodomain binding to methylated histone tails; AID 540317; hit rate 0.56% among 390,000; Potency, µM (top dose mostly 114 µM), usual class: inhibitors; AlphaScreen HP1-beta / biotin-H3K9me3 peptide binding; P83916; further: nearly all actives have a fitted effect of over 70% in size
Target sequence (P83916 whole entry, looked up): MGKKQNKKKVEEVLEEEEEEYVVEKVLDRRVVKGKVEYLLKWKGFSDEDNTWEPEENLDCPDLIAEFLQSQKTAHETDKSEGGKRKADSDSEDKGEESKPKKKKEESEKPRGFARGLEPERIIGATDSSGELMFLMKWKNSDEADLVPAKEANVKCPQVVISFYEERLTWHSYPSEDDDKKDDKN
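AlphaScreen: HP1-beta (50 nM) preformed 30 min with biotin-H3(1-18)K9me3 peptide (50 nM) in PBS pH 7.4, 0.01% Tween-20. Compound added for 30 min at RT, then streptavidin donor/nickel chelate acceptor beads (10 ug/mL) for 30 min.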
Sfp inh – blocks B. subtilis Sfp PPTase activity; Q9F4F7; Biochemical Sfp PPTase activity, qHTS; Potency, µM, usual class: inhibitors; hit rate 3.5% among 310,000;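 further: the enzyme is Sfp with the accession as filed and its product quenches rhodamine fluorescence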
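Step 1, compound plus 15 nM Sfp-PPTase, 15 min, room temperature. Step 2, add rhodamine-CoA (5 uM) and BHQ-2-YbbR (12.5 uM). Step 3, read 525/598 nm fluorescence at 0 and 30 min.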
JMJD2A Tudor – inhibitors of human JMJD2A Tudor domain. hit rate 4.4% among 390,000. AlphaScreen JMJD2A-Tudor / H3K4me3 peptide binding. Potency, µM (highest dose often 114 µM), usual class: inhibitors; further: nearly all actives have a fitted effect of over 50% in size
BAZ2B block – BAZ2B (human) inhibition; Q9UIF8; AlphaScreen BAZ2B-H3K14Ac peptide displacement; Potency, µM (series often up to 114 µM), hits mostly inhibitors; hit rate 4.4% among 360,000; AID 504333; further: nearly all actives have a fitted effect of over 60% in size
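Inhibition is scored as reduced AlphaScreen emission. The BAZ2B/b-H3(5-23)K14Ac complex (50 nM each) in PBS pH 7.4, 0.01% Tween-20 meets compound (up to 110 uM) for 30 min at RT before bead addition.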
G9a block – inhibitors of human histone lysine methyltransferase G9a; G9a H3K9 monomethylation, AlphaScreen, 2 h; Potency, µM (top dose mostly 102 µM), usual class: inhibitors; hit rate 8.8% among 350,000; AID 504332; further: nearly all actives have a fitted effect of over 75% in size
Target sequence (Q96KQ7 913-1193 limits assumed): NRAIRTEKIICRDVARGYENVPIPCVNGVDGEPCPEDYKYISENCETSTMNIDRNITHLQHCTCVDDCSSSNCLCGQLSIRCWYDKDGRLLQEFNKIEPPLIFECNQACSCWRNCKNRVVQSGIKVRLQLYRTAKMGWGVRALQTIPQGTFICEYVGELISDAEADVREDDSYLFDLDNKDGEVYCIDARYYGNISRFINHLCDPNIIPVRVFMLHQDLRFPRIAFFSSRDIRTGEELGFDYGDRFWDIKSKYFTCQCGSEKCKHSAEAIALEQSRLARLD
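Chemiluminescent proximity detection of H3K9 monomethylation, read after 10 min bead incubation in the dark. Reaction: 20 nM G9a, 500 nM biotin-H3K9 peptide, 20 uM SAM cofactor, 2 h, room temperature, following 15 min enzyme-compound preincubation.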
Of the large screens only hits and unclear results are named; the others gave an inactive call; ! = not confirmed by another sample. The call rests on the fitted dose curve; in most records, active means well fitted curve in the direction sought with a large enough effect; inconclusive means small, poorly fitted or top-dose-only effect, or another doubt; inactive means no such curve, though single readings can be large; an effect the other way counts as inactive or inconclusive.

Cc1ccc(C(=O)Nc2ccc(-n3ccnc3P(=O)(O)c3ccccc3)cc2)cc1	BAZ2B block inconclusive
CCOC(=O)c1c(C)c(P(=S)(N2CCOCC2)N2CCOCC2)n(C)c1C	HP1b chromo inh inconclusive, Sfp inh 32µM, BAZ2B block inconclusive, G9a block 6.3µM
C[C@]12CC[C@H]3[C@@H](CCC4=CC(=O)CC[C@@]43C)[C@@H]1CC[C@@H]2C(=O)CO	Sfp inh 79.4µM, G9a block inconclusive
CC(C)CC(NC(=O)CCCNC(=O)CCC(=O)OC1O[C@H]2OC3(C)CC[C@H]4[C@H](C)CCC(C1C)C24OO3)C(=O)O (some centres undefined)	none
O=C(NCc1c(-n2cccc2)sc2c1CCCC2)Nc1cccc(C(F)(F)F)c1	none (no result: Sfp inh)
CC(C)N1CCN(Cc2ccccc2C(F)(F)F)CC1CCO (centres undefined)	none
COc1ccccc1N1CCN(Cc2ccc(SC)cc2)CC1	HP1b chromo inh inconclusive, Sfp inh inconclusive, JMJD2A Tudor 28µM, BAZ2B block 50µM, G9a block 10µM
O=[N+]([O-])c1cc2c(cc1CNCCc1ccc3c(c1)OCO3)OCO2	HP1b chromo inh 39.8µM, Sfp inh 50.1µM, JMJD2A Tudor 1.12µM, BAZ2B block 25.1µM, G9a block inconclusive
CCCC1=Nc2cc(C(=O)NC3CCC(C)CC3)ccc2Sc2ccccc21 (centres undefined)	none (no result: Sfp inh)
NCCCCC(NC(CCc1ccccc1)C(=O)O)C(=O)N1CCCC1C(=O)O (centres undefined)	none (no result: HP1b chromo inh, JMJD2A Tudor, BAZ2B block)
CCCCC(CC)CNCC(O)c1ccccc1 (centres undefined)	JMJD2A Tudor 7.1µM, G9a block 25µM (no result: BAZ2B block)
Cc1ccc(OCC(=O)N2CCCC(N3CCN(c4ccc(F)cc4)CC3)C2)cc1 (centres undefined)	none
O=C(Cc1ccccc1)N1CCN(C2CCCC2)CC1	Sfp inh 89µM, JMJD2A Tudor 32µM, BAZ2B block inconclusive
C=CCn1c(O)c(/C(C)=N/N2CCN(C)CC2)c(=O)[nH]c1=O	none
O=C1/C(=C/c2ccc([N+](=O)[O-])cc2)N2CCC1CC2	BAZ2B block inconclusive, G9a block 11µM
CCN(CC)C(=O)Oc1nnc(SC(C)C)n1-c1ccc(Cl)c(Cl)c1	none
O=C1NC(=O)C(CCc2ccncc2)(CCc2ccccn2)C(=O)N1c1ccc(Br)cc1 (centres undefined)	BAZ2B block 89.1µM
O=C(COc1ccc2ccccc2c1)N1CCN(C2CCN(Cc3ccccc3)CC2)CC1	none
O=c1c2ccccc2nc(/C=C/c2ccccc2)n1-c1ccc(O)cc1	none
CCN1C[C@]2(C)CCC(OC)[C@@]34C5C[C@@H]6CC[C@@](O)(C5C(=O)O6)[C@@H](C(O)C23)[C@@H]14 (some centres undefined)	none (no result: HP1b chromo inh, JMJD2A Tudor, BAZ2B block, G9a block)
CC(C)n1c(=O)c(C=Nc2cccc([N+](=O)[O-])c2)c(O)n(CCc2ccccc2)c1=O	JMJD2A Tudor inconclusive, BAZ2B block inconclusive, G9a block 10µM
CCCC1=Nc2cc(C(=O)NCCc3ccc(OC)cc3OC)ccc2Sc2ccccc21	BAZ2B block 79.4µM (no result: Sfp inh)
COc1cc2c3c(c1OC)-c1cc(O)ccc1CC3NCC2 (centres undefined)	none
NS(=O)(=O)c1ccc(-c2ccc(C=C3C(=O)NC(=O)NC3=O)o2)cc1	Sfp inh 14µM, JMJD2A Tudor inconclusive, G9a block 10µM
CSc1ccc(CN2CCN(c3ccccc3C)CC2)cc1	JMJD2A Tudor 4.5µM, BAZ2B block inconclusive, G9a block 13µM
CN(CCc1nnc(N)s1)[N+](=O)[O-]	G9a block 22µM
c1cc(CNCCc2ccc3c(c2)OCO3)ccn1	HP1b chromo inh inconclusive, JMJD2A Tudor 8.91µM, BAZ2B block 56.2µM
CCCn1cc2c3c(cccc31)C1CC(C)CN(C)C1C2 (centres undefined)	G9a block inconclusive (no result: HP1b chromo inh, JMJD2A Tudor)
Brc1ccccc1CNCCc1ccc2c(c1)OCO2	HP1b chromo inh inconclusive, JMJD2A Tudor 3.16µM, BAZ2B block inconclusive (no result: G9a block)
Cc1ccc(CN2CCN(Cc3ccccc3F)CC2)cc1	HP1b chromo inh inconclusive, JMJD2A Tudor 20µM, BAZ2B block 22µM, G9a block 13µM
NS(=O)(=O)c1ccc(-c2ccc(C=C3C(=O)NC(=S)NC3=O)o2)cc1	Sfp inh 13µM, BAZ2B block 50µM, G9a block 2.5µM (no result: HP1b chromo inh, JMJD2A Tudor)
NCCCC[C@H](N[C@@H](CCc1ccccc1)C(=O)O)C(=O)N1CCC[C@H]1C(=O)O	G9a block 10µM!

High-throughput results (PubChem BioAssay)
